Screen size: about 40,000 compounds; about 1,400 (3.5%) were called active.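 Rule for the calls: active = any of four per-well response measures lying three or more SD from its plate-wide compound average, in either direction; inactive = the rest, inconclusive results apart.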 The list comes from a sample in which actives are over-represented; it also holds similar structures and randomly drawn compounds.
The compounds below were run against Voltage-dependent calcium channel gamma-2 subunit (Mus musculus) + Glutamate receptor 2 (Rattus norvegicus) (UniProt O88602+P19491) (assay: AMPAR-TARP gamma-2 complex positive or negative modulation – cell-based, membrane potential dye, primary screen (AID 1259245)). Settings: HEK293 GluA2+stargazin, membrane potential dye (FDSS), glutamate EC50, at 30 µM, hits were called plate by plate, in both directions; compound max-min signal: compound-alone response (agonism); glutamate slope, % of max: measured here: glutamate response slope, % max.
Sequence of Voltage-dependent calcium channel gamma-2 subunit (Mus musculus) + Glutamate receptor 2 (Rattus norvegicus) (O88602 whole entry, looked up): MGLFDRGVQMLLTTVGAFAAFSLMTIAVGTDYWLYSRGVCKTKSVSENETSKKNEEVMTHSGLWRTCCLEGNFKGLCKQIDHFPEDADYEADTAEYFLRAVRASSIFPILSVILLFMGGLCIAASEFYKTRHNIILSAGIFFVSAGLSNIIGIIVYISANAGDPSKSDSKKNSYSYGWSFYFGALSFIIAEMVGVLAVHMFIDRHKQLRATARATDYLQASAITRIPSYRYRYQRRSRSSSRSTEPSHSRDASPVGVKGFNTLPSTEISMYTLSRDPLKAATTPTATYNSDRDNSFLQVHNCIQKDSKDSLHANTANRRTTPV
Sequence of Voltage-dependent calcium channel gamma-2 subunit (Mus musculus) + Glutamate receptor 2 (Rattus norvegicus) (P19491 whole entry, looked up): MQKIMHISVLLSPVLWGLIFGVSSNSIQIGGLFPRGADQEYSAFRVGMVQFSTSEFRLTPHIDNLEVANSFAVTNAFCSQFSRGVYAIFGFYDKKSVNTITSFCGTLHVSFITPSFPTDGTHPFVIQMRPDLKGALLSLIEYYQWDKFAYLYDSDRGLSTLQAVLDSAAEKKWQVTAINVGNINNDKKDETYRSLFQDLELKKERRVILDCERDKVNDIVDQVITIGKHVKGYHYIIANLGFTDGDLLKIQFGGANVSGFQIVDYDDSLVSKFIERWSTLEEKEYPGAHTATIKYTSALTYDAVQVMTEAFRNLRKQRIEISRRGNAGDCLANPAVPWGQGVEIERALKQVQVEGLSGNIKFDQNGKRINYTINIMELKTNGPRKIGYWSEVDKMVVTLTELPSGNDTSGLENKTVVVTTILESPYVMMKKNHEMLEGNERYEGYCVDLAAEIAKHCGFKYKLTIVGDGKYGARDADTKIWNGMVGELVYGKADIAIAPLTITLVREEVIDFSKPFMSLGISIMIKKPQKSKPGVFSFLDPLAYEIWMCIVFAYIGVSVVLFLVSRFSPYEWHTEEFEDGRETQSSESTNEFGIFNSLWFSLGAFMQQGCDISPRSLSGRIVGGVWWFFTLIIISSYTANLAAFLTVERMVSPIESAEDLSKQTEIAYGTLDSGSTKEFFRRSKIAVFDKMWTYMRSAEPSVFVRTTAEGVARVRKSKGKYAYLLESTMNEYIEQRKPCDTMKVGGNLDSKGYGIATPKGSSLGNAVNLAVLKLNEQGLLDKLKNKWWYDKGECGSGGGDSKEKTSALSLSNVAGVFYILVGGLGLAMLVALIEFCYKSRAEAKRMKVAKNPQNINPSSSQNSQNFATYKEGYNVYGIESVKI

**Q.** What does the source list for `Cc1cnc2c(c1SCC(=O)O)c(=O)n(C)c(=O)n2C`?
**A.** compound max-min signal: 0.0266; glutamate response, % of max: 30.3% (inactive); glutamate slope, % of max: 58%

**Q.** What does the source list for `COC(=O)c1ccc(CSc2cc(N3CCN(c4ccccc4F)CC3)ncn2)o1`?
**A.** compound max-min signal: 0.0593; glutamate response, % of max: 58.6% (active); glutamate slope, % of max: 59.5%

**Q.** With `Cn1c(=O)c2c(ncn2CCc2ccccc2)n(C)c1=O` as the compound, how does the compound max-min signal read?
**A.** 0.12

**Q.** What about the glutamate response, % of max of the same compound?
**A.** 41.9% (inactive)

**Q.** What about the glutamate slope, % of max of the same compound?
**A.** 67.6%

**Q.** With `COc1ccccc1NC(=O)c1csc(NS(=O)(=O)c2ccccc2)n1` as the compound, how does the compound max-min signal read?
**A.** 0.0914

**Q.** And the glutamate response, % of max?
**A.** 30.6% (inactive)

**Q.** And the glutamate slope, % of max?
**A.** 47.5%

**Q.** Which compound max-min signal does the source give for `CCOc1ccc2c(=O)c(Oc3ccccc3Br)coc2c1` here?
**A.** 0.0905

**Q.** And the glutamate response, % of max?
**A.** 40.8% (inactive)

**Q.** What about the glutamate slope, % of max of the same compound?
**A.** 58.4%

**Q.** `CCc1cccc(CC)c1NC(=O)Cn1nc(-c2ccco2)c2sc(N3CCCCC3)nc2c1=O` was tested. Which compound max-min signal did it give?
**A.** 0.0682

**Q.** And the glutamate response, % of max?
**A.** 31.2% (inactive)

**Q.** And the glutamate slope, % of max?
**A.** 54.8%

**Q.** With `COc1ccc(C(=O)Cn2nc(-c3ccco3)c3sc(N4CCOCC4)nc3c2=O)cc1OC` as the compound, how does the compound max-min signal read?
**A.** 0.102

**Q.** And the glutamate response, % of max?
**A.** 27.5% (inactive)

**Q.** And the glutamate slope, % of max?
**A.** 57%

**Q.** With `O=S(=O)(c1cccs1)N1CCC(c2ccsc2)CC1` as the compound, how does the compound max-min signal read?
**A.** 0.115

**Q.** And the glutamate response, % of max?
**A.** 35.3% (inactive)

**Q.** And the glutamate slope, % of max?
**A.** 65.4%

**Q.** `CCC(C(=O)Nc1cc(C)nn1-c1nc2c(cnn2-c2ccccc2)c(=O)[nH]1)c1ccccc1` (configuration not stated) was tested. Which compound max-min signal did it give?
**A.** 0.102

**Q.** And the glutamate response, % of max?
**A.** 34.9% (inactive)

**Q.** What about the glutamate slope, % of max of the same compound?
**A.** 55.6%

**Q.** Which results are given for `COc1ccc(-c2cc3ccc4c(c3oc2=O)CN(C2CCS(=O)(=O)C2)CO4)cc1OC` (configuration not stated)?
**A.** compound max-min signal: 0.083; glutamate response, % of max: 20.7% (inactive); glutamate slope, % of max: 43.1%

**Q.** How did the compound max-min signal turn out when `COc1ccc(CNC(=O)N2CCC(c3cccs3)CC2)cc1` was run?
**A.** 0.14

**Q.** What about the glutamate response, % of max of the same compound?
**A.** 40.4% (inactive)

**Q.** What about the glutamate slope, % of max of the same compound?
**A.** 59.7%

**Q.** What does the source list for `O=S(=O)(NC1(c2nc(-c3ccsc3)no2)CCCCC1)c1ccccc1`?
**A.** compound max-min signal: 0.127; glutamate response, % of max: 19.9% (active); glutamate slope, % of max: 36.2%

**Q.** With `CC(C)Sc1ccc(C(=O)Nc2nc(-c3ccccn3)cs2)cc1` as the compound, how does the compound max-min signal read?
**A.** 0.135

**Q.** And the glutamate response, % of max?
**A.** -1.73% (active)

**Q.** And the glutamate slope, % of max?
**A.** 2.45%

**Q.** What does the source list for `CC(NC(=O)C12CC3CC(CC(C3)C1)C2)C(=O)N/N=C/c1ccc([N+](=O)[O-])o1` (configuration not stated)?
**A.** compound max-min signal: 0.133; glutamate response, % of max: 27.9% (inactive); glutamate slope, % of max: 52.7%

**Q.** Which compound max-min signal does the source give for `COc1ccc2nc(N(CCN3CCOCC3)C(=O)c3ccc([N+](=O)[O-])o3)sc2c1` here?
**A.** 0.173

**Q.** And the glutamate response, % of max?
**A.** 42.6% (active)

**Q.** And the glutamate slope, % of max?
**A.** 68.7%

**Q.** Which compound max-min signal does the source give for `O=C(/C=C/c1ccccc1)Nc1ccc(CC(=O)N2CCCC2)cc1` here?
**A.** 0.119

**Q.** And the glutamate response, % of max?
**A.** 31.3% (inactive)

**Q.** What about the glutamate slope, % of max of the same compound?
**A.** 65.4%

**Q.** With `CCn1nnc2c(N3CCN(CC(=O)Nc4c(C)cc(C)cc4C)CC3)ncnc21` as the compound, how does the compound max-min signal read?
**A.** 0.0423

**Q.** What about the glutamate response, % of max of the same compound?
**A.** 21.5% (inactive)

**Q.** And the glutamate slope, % of max?
**A.** 39.9%

**Q.** Which results are given for `COc1ccc(CNC(=O)C(=O)NCC2CCN(Cc3cccs3)CC2)cc1`?
**A.** compound max-min signal: 0.0534; glutamate response, % of max: 41.2% (inactive); glutamate slope, % of max: 57.3%

**Q.** What does the source list for `O=[N+]([O-])c1cccc(CSc2nnc(-c3ccncc3)o2)c1`?
**A.** compound max-min signal: 0.0611; glutamate response, % of max: 20.8% (inactive); glutamate slope, % of max: 47.1%

Source: PubChem BioAssay AID1259245 (Vanderbilt High Throughput Screening Facility, 2017)
